From PubChem BioAssay
A selection: hits, their analogues and other compounds. The true share with any hit is near 2.4%.
D2 ag-1 = HTS Assay for Allosteric Agonists of the Human D2 Dopamine Receptor: Primary Screen for Agonists | HEK293 T-REx D2 cells, calcium flux agonist mode | actives 0.53% (n = 340,000) | activation, % at 2 µM | D(2) dopamine receptor (Homo sapiens), P14416;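 active means activation over 3 SD above normal in the single-dose calcium agonist read, cut at about 30% in these data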; further: 0% is about no effect
Target sequence (P14416 whole entry, looked up): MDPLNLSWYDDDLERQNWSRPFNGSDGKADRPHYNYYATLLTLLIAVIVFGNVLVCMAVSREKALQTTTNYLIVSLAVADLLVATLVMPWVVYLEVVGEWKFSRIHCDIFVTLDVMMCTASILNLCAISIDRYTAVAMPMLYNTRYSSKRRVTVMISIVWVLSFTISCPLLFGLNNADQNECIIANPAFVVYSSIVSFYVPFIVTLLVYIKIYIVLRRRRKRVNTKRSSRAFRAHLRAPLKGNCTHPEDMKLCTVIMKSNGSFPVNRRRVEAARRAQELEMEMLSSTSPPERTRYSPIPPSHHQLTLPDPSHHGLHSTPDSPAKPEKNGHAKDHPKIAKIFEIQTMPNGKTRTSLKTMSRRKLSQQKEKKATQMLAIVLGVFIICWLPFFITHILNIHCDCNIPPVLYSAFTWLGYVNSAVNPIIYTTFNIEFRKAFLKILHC
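HEK293 Trex D2 cells, tetracycline-induced, o/n 30 C 5% CO2; no-wash Ca dye, RT 30–90 min; 10-cycle baseline, 23 nl cpd added, kinetic Ca read 180 s; agonist hits = positive Ca response.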
D2 PAM-1 = HTS Assay for Positive Allosteric Modulators of the Human D2 Dopamine Receptor: Primary Screen for Potentiators; HEK293 T-REx D2, calcium flux, EC20 dopamine potentiation; AID 485347, 2010; D(2) dopamine receptor (Homo sapiens), P14416; potentiation, % at 10 µM; actives 0.34% (n = 340,000);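 active means potentiation over 3 SD above the plate norm, cut at about 30% in these data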; further: 0% is about no effect
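Using a no-wash calcium dye in inducible, force-coupled HEK293 Trex cells expressing D2, we tracked fluorescence each second for 180 s after compound, then for 180 s after EC20 dopamine to detect augmented signalling.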
D2 PAM-2 = Beta-Arrestin HTS for Positive Allosteric Modulators of the Human D2 Dopamine Receptor: Potentiators; D(2) dopamine receptor (Homo sapiens), P14416; potentiation, % (test concentration not listed); actives 0.23% (n = 360,000); AID 624464, 2012; DiscoveRx D2 beta-arrestin cells, luminescence, 90 min; 100% = 57 uM dopamine signal; in the data active means potentiation above about 50%; inconclusive means mostly about 30% to 49%
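D2 cells co-treated with compound plus 50 nM dopamine (EC20) for 90 min at 37 deg C to detect potentiation. Beta-arrestin recruitment was read as enzyme-fragment luminescence after 1 h at ambient temperature. Full response was set by 57 uM dopamine.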
D2 antag = HTS Assay for Allosteric Antagonists of the Human D2 Dopamine Receptor: Primary Screen for Antagonists | actives 2% (n = 340,000) | inhibition, % at 10 µM | HEK293 TREx D2 cells, calcium flux, dopamine EC80 | D(2) dopamine receptor (Homo sapiens), P14416; in the data active means inhibition above about 30%; inactive means below that, where a call was filed; further: 0% is about no effect
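Calcium mobilization kinetics were recorded at 1 s intervals in tetracycline-induced HEK293 T-REx D2 cells, first for 180 s after compound addition and then 180 s after EC80 dopamine.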
D2 ag-2 = Beta-Arrestin HTS for Positive Allosteric Modulators of the Human D2 Dopamine Receptor: Agonists; D(2) dopamine receptor (Homo sapiens), P14416; DiscoveRx PathHunter D2 beta-arrestin, luminescence, 90 min; 100% = 57 uM dopamine signal; activation, % (test concentration not listed); actives 0.084% (n = 360,000); in the data active means activation above about 40%; inconclusive means between about 15% and that limit
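DiscoveRx PathHunter D2 beta-arrestin cells (2,100/well) attached overnight, then compound-stimulated 90 min at 37 C in HBSS/10 mM HEPES/0.1% Tween-20 buffer; beta-galactosidase complementation read by luminescence after 1 h at ambient temperature. Dopamine 57 uM final (EC100) as control.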
D3 arrestin ag = qHTS of D3 Dopamine Receptor Agonist: D3 Dopamine Receptor B-arrestin Agonist Confirmatory Assay; actives 4% (n = 2,300); Potency, µM (titrated, usually from 76.9 µM), for the others: at the highest dose activation, usual class: activators; shares compounds with D2 ag-1; DiscoveRx D3 beta-arrestin cells, luminescence, 90 min;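 further: potency means the concentration at half of the fitted maximal effect; 100% = dopamine control response; nearly all actives have a fitted effect of over 70% in size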
D2 ag-3 = qHTS of D3 Dopamine Receptor Agonist: D2 Dopamine Receptor B-arrestin Agonist Counterscreen | shares compounds with D2 ag-1 | actives 5.9% (n = 2,300) | DiscoveRx PathHunter D2 beta-arrestin, luminescence, 90 min; response scale: percent relative to full dopamine signal | Potency, µM (series often up to 76.9 µM), inactives show top-dose activation, most hits filed as activators; further: potency means the concentration at half of the fitted maximal effect; % of control where 0% means no effect; nearly all actives have a fitted effect of over 70% in size
* = called active by the depositor; ? = inconclusive; / = not tested or not shown. Unless noted, the call rests on the fitted dose curve; in most records, active means well fitted activation curve with a large enough effect; inconclusive means small, poorly fitted or top-dose-only effect; inactive means flat fitted curve, though single readings scatter.

SMILES | D2 ag-1 | D2 PAM-1 | D2 PAM-2 | D2 antag | D2 ag-2 | others
COc1cccc(C(=O)N2CCN(c3ccccn3)CC2)c1 | / | -18 | -4 | / | ? | D3 arrestin ag=?;D2 ag-3=26%
COc1c(C(=O)Nc2nnc(C3CC3)s2)csc1Cl | 0 | 1 | 0 | -6 | -4
O=C(c1ccco1)N1CCN(CC(O)COc2ccc3oc4ccccc4c3c2)CC1 (stereo unspecified) | 50* | -19 | 9 | 40* | ? | D3 arrestin ag=35µM*;D2 ag-3=50µM*
O=C(NCCn1cc(SCc2ccccc2Cl)c2ccccc21)c1cccs1 | 0 | -2 | / | / | /
CCCCN(CC)CCCNC(=S)Nc1ccc2nc3n(c(=O)c2c1)CCCCC3 | 86* | -31 | -2 | 60* | 10 | D3 arrestin ag=-6%;D2 ag-3=26%
COc1cccc(/C=C/C(=O)OCC(=O)NCCc2ccccc2)c1 | 46* | -20 | -3 | 9 | -2 | D3 arrestin ag=-10%;D2 ag-3=-4%
CCOC(=O)CCc1c(C(=O)OCC)[nH]c(CC)c1C(=O)OCc1ccccc1 | 0 | -2 | 1 | 7 | -7 | D3 arrestin ag=-3%;D2 ag-3=-3%
CN1CC2=Cc3ccccc3OC23Oc2ccccc2C=C3C1 | 59* | -18 | -42 | 64* | -8 | D3 arrestin ag=-19%;D2 ag-3=-8%
COCCNC(=S)Nc1cc2oc3ccccc3c2cc1OC | 57* | -19 | -12 | 30* | 2 | D3 arrestin ag=-4%;D2 ag-3=17%
Cn1c(CCN2CCN(c3ccccn3)CC2)nc2cc(NC(=O)COc3ccc(Cl)cc3)ccc21 | -1 | 2 | -20 | 37* | 11 | D3 arrestin ag=26%;D2 ag-3=?
CC(O)CNc1nc2c(c(=O)n(Cc3ccccc3)c(=O)n2C)n1C (stereo unspecified) | 1 | 14 | -7 | -19 | -4
Cc1ccc(Oc2ncc(CN3CCOCC3)s2)cc1 | 0 | -10 | -5 | 10 | -2
Cn1cc[nH]c1=S | 25 | -12 | 11 | -4 | -4 | D3 arrestin ag=-3%;D2 ag-3=-4%
CN(C)c1ccc(S(=O)(=O)N2CCCCC2)cc1NC(=O)C1CSC2(C)CCC(=O)N12 (stereo unspecified) | 0 | 4 | -4 | -3 | -1 | D3 arrestin ag=0%;D2 ag-3=-2%
COc1cc(C2NC(=O)NC(C)=C2C(=O)OCc2ccc(C)cc2)cc(OC)c1OC (stereo unspecified) | 0 | -12 | -16 | 35* | -6 | D3 arrestin ag=-6%;D2 ag-3=-1%
COC(=O)c1ccc(OCC2c3cc(OC)c(OC)cc3CCN2C(=O)Cc2ccccc2)cc1 (stereo unspecified) | 1 | -7 | / | / | /
CCOc1ccc2c(c1)c(=O)c(S(=O)(=O)c1ccccc1)cn2CC(=O)Nc1ccccc1OC | 1 | -26 | / | / | /
C=CCNCc1cc(=O)n2c(-c3ccccc3)csc2n1 | 47* | -15 | -2 | 30 | 9 | D3 arrestin ag=-1%;D2 ag-3=16%
C/C(=N\O)c1cc(Cl)cc(Cl)c1O | 0 | 14 | -8 | -9 | -5
CCCS(=O)(=O)N1CCCC(C(=O)NCCCN2CCN(c3cccc(Cl)c3)CC2)C1 (stereo unspecified) | 48* | -23 | -29 | 51* | 7 | D3 arrestin ag=?;D2 ag-3=22%
COC(=O)C1CCN(C(=O)CSc2nc3ccc(OC)cc3[nH]2)CC1 | 2 | 11 | -19 | 2 | -1
COc1ccc(CNCc2cn(-c3cccc(F)c3)nc2-c2ccc(C)o2)cc1 | -2 | -15 | -20 | 9 | -9
CCCCN(C(=O)c1ccc(N2C(=O)c3ccccc3C2=O)cc1)c1c(N)n(CC(C)C)c(=O)[nH]c1=O | 0 | 4 | 19 | -13 | -2 | D3 arrestin ag=0%;D2 ag-3=27%
CCOC(=O)C1(CCOc2ccccc2)CCN(Cc2cccn2-c2ncccn2)CC1 | 0 | 3 | -7 | -8 | 1 | D3 arrestin ag=-8%;D2 ag-3=3%
CCN(CC(=O)Nc1c(F)cccc1F)C(=O)Cc1sc(C)nc1-c1ccc(F)cc1 | -1 | 17 | 11 | -3 | -3
SMILES | D2 ag-1 | D2 PAM-1 | D2 PAM-2 | D2 antag | D2 ag-2 | others
CCOc1ccc(/C(O)=C2/C(=O)C(=O)N(c3ncccn3)C2c2ccccc2)cc1 (stereo unspecified) | 50* | -18 | -11 | -5 | -8 | D3 arrestin ag=-9%;D2 ag-3=-5%
C=CC[n+]1c(-c2ccc(C)cc2)csc1Nc1c(C)n(C)n(-c2ccccc2)c1=O | / | / | -14 | / | -1 | D3 arrestin ag=-11%;D2 ag-3=11%
CCCCN(CC)C(=O)CSc1c2c(nc3ccc(Cl)cc13)CCCC2 | 1 | 0 | / | / | /
S=C(Nc1ccc(Br)cc1Cl)N1CCN(c2ccccn2)CC1 | 57* | -13 | -16 | -6 | 2 | D3 arrestin ag=5%;D2 ag-3=27%
Cc1ccc(S(=O)(=O)NC(CC(=O)O)c2cccs2)cc1 (stereo unspecified) | 0 | 0 | 8 | -3 | 6
Cn1nc(C(F)(F)F)c(C#N)c1N1CCN(c2ccccn2)CC1 | 11 | -1 | -3 | -33 | 0 | D3 arrestin ag=12%;D2 ag-3=17%
O=C(c1ccccc1)N1N=C(C(F)(F)F)CC1(O)c1ccc(F)cc1 (stereo unspecified) | 0 | 8 | -4 | -27 | -3 | D3 arrestin ag=-12%;D2 ag-3=-1%
COc1cccc(CNc2ncnc3ccc(-c4c(C)noc4C)cc23)c1 | 0 | -1 | / | 9 | / | D3 arrestin ag=12%;D2 ag-3=18%
Cc1cccc(OCCCC(=O)NNC(=O)CCN2CCN(c3ccccc3)CC2)c1 | 59* | -24 | -33 | 9 | -1 | D3 arrestin ag=?;D2 ag-3=29%
Cc1ccc(NC(=O)CCN2C(=O)c3ccccc3C2=O)c(C)c1 | / | / | -9 | / | -2
O=C(CCN1C(=O)COc2ccccc21)NCCCN1CCN(c2ccccc2F)CC1 | 69* | -26 | -14 | 82* | 14 | D3 arrestin ag=17%;D2 ag-3=19%
O=C1CN(C(=O)COC(=O)c2cccs2)c2ccccc2N1 | -1 | 16 | -1 | 16 | -5
COc1ccc(N(C)S(=O)(=O)c2cccc(C(=O)N3CCN(Cc4ccc5c(c4)OCO5)CC3)c2)cc1 | 58* | -15 | -12 | -3 | 6 | D3 arrestin ag=3%;D2 ag-3=11%
Cc1ccc(Nc2nc(N)nc(CN3CCN(C(=O)c4ccco4)CC3)n2)cc1Cl | 67* | -26 | 14 | 38* | ? | D3 arrestin ag=-4%;D2 ag-3=?
CCC(=O)N1CCc2cc(S(=O)(=O)N3CCCCCC3)ccc21 | 37* | -11 | -13 | 31* | 5 | D3 arrestin ag=-6%;D2 ag-3=-2%
COc1ccc(OC)c(-n2c(CN3CCC(C(N)=O)CC3)nc3ccccc3c2=O)c1 | 57* | -15 | 3 | 5 | 0 | D3 arrestin ag=0%;D2 ag-3=0%
